Compound activity from PubChem BioAssay.
A selection: hits, their analogues and other compounds. The true share with any hit is near 0.55%.
Tb PFK inh = blocks T. brucei phosphofructokinase; O15648; T. brucei PFK, ADP-Glo luminescence; Potency, µM (highest dose often 57.5 µM), without a hit: at the top dose activity, negative = inhibition, hits mostly inhibitors; 330,000 compounds, 0.17% hits; AID 485367;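 also: 0% = uninhibited 1x PFK enzyme wells and -100% = no-enzyme wells; nearly all actives have a fitted effect of over 60% in size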
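ADP-Glo luminescence quantified ADP after 45 min at room temperature, with 1.25 nM T. brucei PFK, 0.1 mM ATP and 0.5 mM fructose-6-phosphate in pH 8.0 TEA buffer. qHTS titrations up to 57 µM; curves classified by quality.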
KAT2A inh = GCN5L2 (KAT2A) acetyltransferase inhibition. GCN5L2 HAT assay, ThioGlo1 CoA-SH fluorescence. 390,000 compounds, 0.21% hits. Potency, µM (highest dose often 58.9 µM), without a hit: top-dose activity change, negative = inhibition, most hits filed as inhibitors. Q92830; also: % is scaled to controls: 0 for no effect and ±100 for the full control effect
Target sequence (Q92830 whole entry, looked up): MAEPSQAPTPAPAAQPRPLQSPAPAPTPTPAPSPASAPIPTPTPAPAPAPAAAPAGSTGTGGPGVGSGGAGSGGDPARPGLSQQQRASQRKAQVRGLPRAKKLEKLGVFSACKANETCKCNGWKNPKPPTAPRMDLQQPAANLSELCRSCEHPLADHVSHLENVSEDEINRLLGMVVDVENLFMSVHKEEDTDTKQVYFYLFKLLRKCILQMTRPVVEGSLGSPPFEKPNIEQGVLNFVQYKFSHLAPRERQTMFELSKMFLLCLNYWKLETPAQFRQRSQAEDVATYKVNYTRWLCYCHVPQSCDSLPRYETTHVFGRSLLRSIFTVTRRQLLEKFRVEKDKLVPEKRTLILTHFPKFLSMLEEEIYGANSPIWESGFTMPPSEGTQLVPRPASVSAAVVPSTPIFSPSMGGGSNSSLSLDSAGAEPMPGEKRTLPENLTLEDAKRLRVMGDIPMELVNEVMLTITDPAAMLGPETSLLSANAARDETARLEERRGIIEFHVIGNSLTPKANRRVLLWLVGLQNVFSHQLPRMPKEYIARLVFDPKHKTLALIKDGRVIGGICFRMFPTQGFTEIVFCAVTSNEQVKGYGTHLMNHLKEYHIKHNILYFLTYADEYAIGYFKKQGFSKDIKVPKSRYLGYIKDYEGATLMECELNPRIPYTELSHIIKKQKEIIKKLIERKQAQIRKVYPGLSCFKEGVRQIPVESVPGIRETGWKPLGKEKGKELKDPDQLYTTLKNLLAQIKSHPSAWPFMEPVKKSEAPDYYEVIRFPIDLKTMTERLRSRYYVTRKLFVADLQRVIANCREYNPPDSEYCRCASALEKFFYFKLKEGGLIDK
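Preincubate 20nM GCN5L2 with compound 15 min, RT → add 50uM ThioGlo1 + 75uM H3(1-25) + 70uM acetyl-CoA → read fluorescence 0 and 20 min. Primary qHTS; fluorescent artifacts likely.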
ERG-DNA inh = blocks human ERG Ets domain binding to DNA; P11308; fluorescence polarization, His-ERG Ets domain / labelled DNA; Potency, µM (highest dose often 76.9 µM), without a hit: at the top dose FP activity, negative = inhibition, usual class: inhibitors; 370,000 compounds, 0.028% hits; AID 624246; active = well fitted inhibition curve with a large enough effect in the polarisation, with a control signal flat; inconclusive = small, poorly fitted or top-dose-only effect, or effect the other way, or a change in a side signal; inactive = no such curve, though single readings can be large or run the other way; the % refers to the polarisation;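 also: polarization taken with two DNA probes labelled with fluorescein and Texas red; % of control where 0% means no effect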
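His-tagged ERG Ets domain (1 uM in the protein solution; 300mM KCl, 50mM Tris-HCl, 1mM EDTA, 1mM DTT, pH 7.5) received compound, then a probe mix of 5 nM fluorescein-DNA and 100nM Texas-615-DNA. Fluorescence polarization was read for both dyes.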
ASM inhibitor = inhibitors of human secretory acid sphingomyelinase; P17405; placental ASM, HMU-PC fluorogenic substrate, 60 min; Potency, µM (titrated, usually from 57.5 µM), for the others: at the top dose activity change, negative = inhibition, actives largely listed as inhibitors; 340,000 compounds, 0.006% hits; AID 504937
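HMU-PC0 cleavage (9 uM final) by human placental ASM, 60 min at 37 °C following 10 min compound exposure at RT; stopped at pH 10, fluorescence Ex 386/Em 447 nm.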
A-T KAP1 phos = candidate therapy for ataxia-telangiectasia; F2112 A-T fibroblasts, KAP-1 phosphorylation AlphaLISA; neocarzinostatin DNA damage 30 min before lysis; Potency, µM (highest dose often 57.5 µM), for inactives: at the highest dose activation, hits mostly activators; 320,000 compounds, 0.19% hits; AID 485349; also: % of control where 0% means no effect; nearly all actives have a fitted effect of over 45% in size
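hTERT-immortalized A-T patient fibroblasts (F2112), 500 cells/well in OPTI-MEM, 1% FBS, got compounds for 60 min, then NCS for 30 min at 37C. Lysates were then assayed for phospho-KAP-1 by AlphaLISA (anti-pKAP1 donor, anti-KAP1 acceptor beads), 6 hr at 25C.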
p53 reactivation = re-activators of mutant p53; 320,000 compounds, 0.063% hits; AID 504706; Potency, µM (doses to about 92.2 µM), without a hit: top-dose activity change, positive = activation, usual class: activators; H1299 p53-A138V BP100-luciferase reporter, luminescence, 24 h; also: % of control where 0% means no effect; nearly all actives have a fitted effect of over 45% in size
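H1299 (p53-null), stable ts p53-A138V + BP100-Luc; 1000 cells/well, Opti-MEM/10% FBS; cpd 4 pt, 1:5; 24 h, 37 deg C, 5% CO2; detection reagent 10 min RT; luminescence.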
Starred values were filed as active, the others as inactive. Unless noted, calls follow the shape of the dose curve; as a rule, active = well fitted curve in the direction sought with a large enough effect; inconclusive = small, poorly fitted or top-dose-only effect, or another doubt; inactive = no such curve, though single readings can be large; an effect the other way counts as inactive or inconclusive. Potency is read from the fitted curve at half-maximal effect.

For O=C(NC(=S)NC1CCN(Cc2ccccc2)CC1)c1ccc(F)cc1 the results were Tb PFK inh -17.3%, KAT2A inh -2.4%, ERG-DNA inh 14.0%, ASM inhibitor -0.1%, A-T KAP1 phos 1.41µM* and p53 reactivation 14.5%.
For O=C(/C=C/Nc1ccc(F)cc1)c1ccco1 the results were Tb PFK inh 0.1%, KAT2A inh -7.6%, ERG-DNA inh 10.8%, ASM inhibitor 18.9%, A-T KAP1 phos 6.7% and p53 reactivation 44.7µM*.
COC(=O)c1c(NC(=O)COC(=O)c2ccc(Cl)cc2[N+](=O)[O-])sc2c1CCCCC2 was read as Tb PFK inh -1.3%, KAT2A inh 28.2µM*, ERG-DNA inh 2.4%, ASM inhibitor -8.0%, A-T KAP1 phos -3.7% and p53 reactivation -4.3%.
Screening COc1ccccc1NS(=O)(=O)c1cccc(C(=O)NN)c1 returned Tb PFK inh -1.9%, KAT2A inh 0.1%, ERG-DNA inh 6.7%, ASM inhibitor 9.1%, A-T KAP1 phos -1.0% and p53 reactivation -5.0%.
For CC12CCC(C(=O)NNc3ccc([N+](=O)[O-])cc3)(OC1=O)C2(C)C (stereo unspecified) the results were Tb PFK inh 0.1%, KAT2A inh -8.5%, ERG-DNA inh -22.1%, ASM inhibitor -3.5%, A-T KAP1 phos 10µM* and p53 reactivation -1.3%.
For S=C1NC(c2ccccc2)N2C(=S)NC(c3ccccc3)N12 (stereo unspecified) the results were Tb PFK inh inconclusive, KAT2A inh 28.2µM*, ERG-DNA inh -4.7%, ASM inhibitor -1.0%, A-T KAP1 phos -1.1% and p53 reactivation 14.3%.
CCOC(=O)c1c(C)[nH]c(CCC(=O)Nc2ccc(C)c(F)c2)c1C was read as KAT2A inh -2.9% and ERG-DNA inh 2.0%.
COc1ccc(CNC(=O)c2cccc(NC3=NC4CS(=O)(=O)CC4S3)c2)cc1 (stereo unspecified) was read as Tb PFK inh 0.7%, KAT2A inh -0.2%, ERG-DNA inh 8.0%, ASM inhibitor -0.9%, A-T KAP1 phos 6.3% and p53 reactivation 10.4%.
`C=C(C)n1c(=O)n(Cc2ccc(C)cc2)c2ccccc21` gave Tb PFK inh 0.9%, KAT2A inh 3.4%, ERG-DNA inh 10.3%, ASM inhibitor -1.4%, A-T KAP1 phos 0.0% and p53 reactivation -5.0%.
Screening Cc1ccc(C(=O)Nc2ncccc2C)o1 returned ERG-DNA inh 56.4% and ASM inhibitor -2.7%.
Cc1cccc(Cn2c(NCCO)nc3c2c(=O)n(C)c(=O)n3C)c1 was read as Tb PFK inh -5.0%, KAT2A inh 2.2%, ERG-DNA inh -0.5%, ASM inhibitor 0.8%, A-T KAP1 phos 31.6µM* and p53 reactivation -3.6%.
For CCOC(=O)c1cn(-c2ccc(F)c(F)c2F)c2c(F)c(F)c(F)cc2c1=O the results were Tb PFK inh 2.7%, KAT2A inh 4.5%, ERG-DNA inh 6.8%, ASM inhibitor 2.9%, A-T KAP1 phos -1.5% and p53 reactivation 3.9%.
For Cc1ccc(C)n1-c1ccc(NC(=O)c2ccccc2)cc1 the results were Tb PFK inh 0.2%, KAT2A inh 1.3%, ERG-DNA inh 18.9%, ASM inhibitor 2.8%, A-T KAP1 phos 2.9% and p53 reactivation 18.5%.
O=c1c2ccccc2cnn1-c1ccc(Cl)cc1 was read as Tb PFK inh -4.5%, KAT2A inh 0.6%, ERG-DNA inh 1.5%, ASM inhibitor -0.7%, A-T KAP1 phos -1.1% and p53 reactivation 25.1µM*.
`CCCC(=O)Nc1nn(CC(C)C)c2nc3cc(C)ccc3cc12` gave Tb PFK inh -0.7%, KAT2A inh 7.0%, ERG-DNA inh 6.0%, ASM inhibitor 309.6%, A-T KAP1 phos 0.0% and p53 reactivation -2.1%.
For CCOc1ccc2nc(N3C(=O)/C(=C/c4ccccc4)NC3=S)sc2c1 the results were Tb PFK inh 0.9%, KAT2A inh -4.4%, ASM inhibitor inconclusive, A-T KAP1 phos 2.1% and p53 reactivation 12.6µM*.
